{"source": "ChEMBL document CHEMBL3988442", "about": "“University of Dundee, Small-Polar-MMV Screening Library” (2021)", "note": "The whole screen tested about 48,000 compounds, of which about 13,000 (27%) showed an effect of 50% or more. The list shows a part of the results."}
{"test_system": "Wolbachia pipientis", "assay": "Anti-Wolbachia Cell-Based Screen", "assay_type": "functional", "parameters": "scale not given: in the data most compounds retested in dose-response had high values", "conditions": "5 µM", "units": {"Percent Effect": "%"}}
{"smiles": "COCc1cc(CC2(NC3CCN(C)CC3)COC2)no1", "Percent Effect": 4.63}
{"smiles": "COc1ccc(C)c2c1N(C(=O)c1ccc3nnc(C)n3c1)CCC2", "Percent Effect": -2.27}
{"smiles": "CC(=O)Nc1ccc2c(c1)C1(CCOCC1)C(=O)N2c1ccsc1", "Percent Effect": 7.168}
{"smiles": "CNc1nc(C(=O)N2CCC3(CCCN(CC4CC4)C3=O)C2)cs1", "note": "(configuration not stated)", "Percent Effect": -46.01}
{"smiles": "CC(C)C1CN(C(=O)c2cc(C3CC3)n[nH]2)CCC(=O)N1CC1CC1", "note": "(configuration not stated)", "Percent Effect": 29.09}
{"smiles": "Cc1cnc(CNC(=O)[C@@]23CCO[C@@H]2CCN(c2ncccn2)C3)cn1", "Percent Effect": 105.8}
{"smiles": "CCS(=O)(=O)N1CCN(c2cc(-n3cnc(C)c3C)nc(C)n2)CC1", "Percent Effect": 9.656}
{"smiles": "Cc1cc(C)n(CC2CN(CC(=O)NC3CCCC3)CCO2)n1", "note": "(configuration not stated)", "Percent Effect": -2.568}
{"smiles": "CCN(Cc1ccoc1)C(C(N)=O)c1ccc(Br)cc1", "note": "(configuration not stated)", "Percent Effect": 13.69}
{"smiles": "CC(C)c1nn(C)c(N(C)C)c1CNC(C)c1ccccc1F", "note": "(configuration not stated)", "Percent Effect": 86.76}
{"smiles": "Cc1nc(N(C)CCN(C)C)c2cnn(C)c2n1", "Percent Effect": -4.82}
{"smiles": "CCn1ncc2c1CN(C(=O)c1ccc3c(c1)OCO3)CC2COC", "note": "(configuration not stated)", "Percent Effect": 10.24}
{"smiles": "CC(C)c1nn(C)c(N(C)C)c1CNC1CCC(O)CC1", "note": "(configuration not stated)", "Percent Effect": 13.16}
{"smiles": "CCC(C)(C)NC(=O)c1ccc(NC(=O)NCc2cc(C)on2)cc1", "Percent Effect": -5.404}
{"smiles": "N#Cc1ccc(OCC(=O)N2CCCC(n3cccn3)C2)cc1", "note": "(configuration not stated)", "Percent Effect": -1.98}
{"smiles": "CCN1CCCCC1C(=O)N1CCN(C(=O)OC)CC1", "note": "(configuration not stated)", "Percent Effect": 100.7}
{"smiles": "O=C(C1CN(CC2CC2)CC12CCOCC2)N1CCOCC1.O=C(O)C(F)(F)F", "note": "(configuration not stated)", "Percent Effect": 0.7969}
{"smiles": "COCCOc1ccc(NC(=O)C2CCCN(C(N)=O)C2)cn1", "note": "(configuration not stated)", "Percent Effect": -6.192}
{"smiles": "Cc1ccc(S(=O)(=O)N(C)Cc2cnccn2)cc1N(C)C", "Percent Effect": -3.361}
{"smiles": "CCOc1c(CNCCCn2ccnc2)cc(Cl)cc1OC.Cl.Cl", "Percent Effect": 2.415}
{"smiles": "COc1ccc(C(=O)N2CCCC2c2cnn(C)c2)cn1", "note": "(configuration not stated)", "Percent Effect": 112.3}
{"smiles": "CC(C)C(NC(=O)Cc1ccccc1)C(=O)NCc1ccc(O)nc1", "note": "(configuration not stated)", "Percent Effect": 106}
{"smiles": "C1CC(c2noc(C3CC3)n2)CN(Cc2noc(C3CC3)n2)C1", "note": "(configuration not stated)", "Percent Effect": 0.1706}
{"smiles": "Cc1ccc(NC(=O)C(C)N2CCCN(c3nccs3)CC2)c(C)c1", "note": "(configuration not stated)", "Percent Effect": -5.233}
{"smiles": "Cc1ccccc1CCC(=O)N1CCc2ncnc(NCCO)c2CC1", "Percent Effect": -0.3127}
{"smiles": "CC(C)N(C)CCNC(=O)NCc1ccccc1-n1cccn1", "Percent Effect": -1.809}
{"smiles": "NC(=O)C1CCCN(C(=O)c2cnc3c(cnn3C3CCCC3)c2)C1", "note": "(configuration not stated)", "Percent Effect": -9.879}
{"smiles": "Cn1cc(CN2C[C@@H](NC(=O)c3cscn3)[C@H]3OCCC[C@H]32)cn1.O=C(O)C(F)(F)F.O=C(O)C(F)(F)F", "Percent Effect": -10.62}
{"smiles": "COc1ccc(CN2CCc3ncnc(C4CCOC4)c3CC2)cc1.O=C(O)C(F)(F)F", "note": "(configuration not stated)", "Percent Effect": -16.69}
{"smiles": "CCN(Cc1ccccc1)C(=O)CCN1C[C@@H](C(=O)O)[C@H](C2CC2)C1", "Percent Effect": 110.3}
{"smiles": "CC(=O)N1CC2(CCCCN2Cc2ccc(Cl)cc2)Cc2ccccc21", "note": "(configuration not stated)", "Percent Effect": 100.4}
{"smiles": "Cc1nc2[nH]cnc(NCCN3CCCC3)c-2n1", "Percent Effect": 101.2}
{"smiles": "Cc1cnn(CC2CCCN2C(=O)c2cccc(-n3ccc(C)n3)c2)c1", "note": "(configuration not stated)", "Percent Effect": 119}
{"smiles": "CN1CC(Oc2ccc(Cl)cc2)=NC(SCC(=O)Nc2ccccc2)=N1", "Percent Effect": 25.95}
{"smiles": "CCC(NC(=O)c1ccc2[nH]ccc2c1)C(=O)N1CCOCC1", "note": "(configuration not stated)", "Percent Effect": 6.827}
{"smiles": "Cc1cnn(CCNCC(=O)NC2(C#N)CCCC2)c1", "Percent Effect": 1.433}
{"smiles": "O=C([C@H]1CCCO1)N1CC[C@H](O)[C@@H]1Cc1cccnc1", "Percent Effect": 104.4}
{"smiles": "CNC(=O)c1cc2c(nc1NC(C)C)CCN(C(=O)NC(C)C)CC2", "Percent Effect": -1.585}
{"smiles": "COC(=O)c1cc(OCC2CCC2)cc(C(=O)N[C@H]2CC[C@H](O)CC2)c1", "Percent Effect": -10.19}
{"smiles": "Cc1ncccc1-c1cc2cccnc2n1CCCNC(=O)C(C)(C)C.Cl", "Percent Effect": 83.99}
{"smiles": "OC1(CNCc2ccc(F)c(C(F)(F)F)c2)CCSCC1", "Percent Effect": 2.477}
{"smiles": "COc1ccc(CN(Cc2ccco2)Cc2[nH]cnc2C)c(OC)c1.O=C(O)CC(O)(CC(=O)O)C(=O)O", "Percent Effect": 111.9}
{"smiles": "O=C(CN1CCN(CC2CCOc3ccccc3C2)CC1)N1CCCC1", "note": "(configuration not stated)", "Percent Effect": 1.365}
{"smiles": "CCOCC(=O)Nc1cc(C)cnc1OC", "Percent Effect": -15.44}
{"smiles": "Cc1nn(C)c(N(C)C)c1CNCc1cccc(Cn2cccn2)c1", "Percent Effect": 3.492}
{"smiles": "CCOc1ccc(C2CC(=O)NCc3nc(N)sc32)cc1CO", "note": "(configuration not stated)", "Percent Effect": 4.923}
{"smiles": "COc1cccc2ccc(N3CCC(O)(C(=O)O)CC3)nc12", "Percent Effect": 85.02}
{"smiles": "CC(=O)N(C)CC(=O)Nc1cnc(-n2ccnc2)nc1", "Percent Effect": 3.406}
{"smiles": "Cc1csc(CN2C[C@@H]3CN(CC4CCOCC4)CCO[C@@H]3C2)n1", "Percent Effect": -2.484}
{"smiles": "N#Cc1ccccc1C(=O)NCCC1CN(Cc2ccco2)CCO1", "note": "(configuration not stated)", "Percent Effect": 86.72}
{"smiles": "COc1ccc(C2CN(c3nc(C)cc(C)n3)CCN2C(C)=O)cc1", "note": "(configuration not stated)", "Percent Effect": 87.97}
{"smiles": "CNC(=O)c1sc(C(NC(=O)c2ccccc2)C2CC2)nc1C", "note": "(configuration not stated)", "Percent Effect": 1.807}
{"smiles": "CNS(=O)(=O)CCn1cc(-c2ccc(OC)c(OC)c2)nn1", "Percent Effect": -29.27}
{"smiles": "Cn1ncnc1NCc1ccc(Cl)cc1", "Percent Effect": 106}
{"smiles": "O=C(C1CCCN(Cc2cccnc2)C1)N1CCc2sccc2C1", "note": "(configuration not stated)", "Percent Effect": 6.643}
{"smiles": "CN(Cc1ccco1)C1CCC12CCN(C(=O)C1CCOCC1)CC2.O=C(O)C(F)(F)F", "note": "(configuration not stated)", "Percent Effect": -16.55}
{"smiles": "Cn1cc(CN2CC[C@@H]3[C@@H](CCC(=O)N3CC3CCNCC3)C2)cn1", "Percent Effect": -8.948}
{"smiles": "Cc1ccccc1C1CCN(CCn2cc(-c3cccc(O)c3)nn2)C1", "note": "(configuration not stated)", "Percent Effect": -0.06043}
{"smiles": "Cc1cc2c(cc1Cl)C=CC1(CCN(C(=O)N3CCOCC3)CC1)O2", "Percent Effect": 95}
{"smiles": "O=C(NCCCn1nc2ccccn2c1=O)NC1CCC(O)CC1", "note": "(configuration not stated)", "Percent Effect": -5.846}
{"smiles": "Cc1nc(C2CCCN2C(=O)CCCn2cncn2)no1", "note": "(configuration not stated)", "Percent Effect": 100.4}
{"smiles": "CCC(CC)NC(=O)c1ccc2nnc(C3CCN(C(C)=O)C3)n2c1", "note": "(configuration not stated)", "Percent Effect": -17.88}
{"smiles": "CNC(=O)NC(=O)CNC(CC(F)(F)F)c1ccc(F)cc1", "note": "(configuration not stated)", "Percent Effect": 13.05}
{"smiles": "O=C(O)C(F)(F)F.O=C(c1ccco1)N1C[C@H]2CCCN(CC3CCOCC3)[C@H]2C1", "Percent Effect": -19.49}
{"smiles": "Cc1ccccc1CS(=O)(=O)CC(=O)N(C)Cc1ccccc1", "Percent Effect": -7.305}
{"smiles": "CS(=O)(=O)NCCC(=O)NC1(c2ccc(F)cc2)CCCC1", "Percent Effect": -19.35}
{"smiles": "CO[C@@H]1CCN(Cc2nccn2C)[C@H]1Cc1cccnc1.O=C(O)C(F)(F)F.O=C(O)C(F)(F)F", "Percent Effect": 5.954}
{"smiles": "c1cnn(-c2ccc(CN3CCOC(Cn4cncn4)C3)cc2)c1", "note": "(configuration not stated)", "Percent Effect": -5.555}
{"smiles": "CC(C)OCCCNC(=O)[C@@]12CNC[C@@H]1CN(S(C)(=O)=O)C2", "Percent Effect": 4.002}
{"smiles": "Cc1nc(C)n(CC2CCCN2CC(=O)NCc2ccco2)n1", "note": "(configuration not stated)", "Percent Effect": -10.96}
{"smiles": "CCn1cc(CN2CCCn3nc(CNS(C)(=O)=O)cc3C2)c(C)n1", "Percent Effect": -7.534}
{"smiles": "CN(Cc1cccnc1)CC1CC12CCCC2", "note": "(configuration not stated)", "Percent Effect": 103.1}
